The results in this text go back to the supplement of paper PMC13380429.

Values without a mark were called inactive.

For this experiment, the system named is Vero E6 infected with SARS-CoV-2. Briefly: inhibition of SARS-CoV-2 cytopathic effect; higher = more antiviral protection, active = above 15. The following applies: 8.33 nM; 48 h. In general terms: Damage to the host cells serves as the signal in cytopathic effect assays.
Take `Oc1ccc2c3c1O[C@H]1[C@@H](O)CC[C@@]4(O)[C@@H](C2)N(CC2CCC2)CC[C@]314` [nalbuphine]: the “inhibition of SARS-CoV-2 cytopathic effect” value (shortened to “inhibition”) was 0.43%.
On to `O=C(O)[C@H](O)c1ccccc1` [mandelic-acid], for which the “inhibition” value is 3.41%.
The same measure for `CSc1ccccc1OCC(O)CNC(C)C` (centres undefined) [tiprenolol]: 2.58%; for `Nc1n[n+]([O-])c2ccccc2[n+]1[O-]` [tirapazamine]: 0.77%; for `Cc1cccc(NC(=O)CN2CCC(c3ccccn3)CC2)c1`: 1.06%.
The same measure for `CC[N+](CC)(CC)CCC(O)(c1ccccc1)C1CCCCC1` (centres undefined) [tridihexethyl]: -1.31%.
Turning to `C=CC(=O)Nc1ccc2ncnc(Nc3ccc(OCc4cccc(F)c4)c(Cl)c3)c2c1`, the “inhibition” value is 1.55%.
Consider `CC(=O)N(C)c1cc(-c2ccnc3c(C(=O)c4cccs4)cnn23)ccc1F` [lorediplon], for which the “inhibition” value is -0.41%.
As for `CO/N=C(\C(=O)N[C@@H]1C(=O)N2C(C(=O)OCOC(=O)C(C)(C)C)=C(/C=C\c3scnc3C)CS[C@H]12)c1csc(N)n1` [cefditoren-pivoxil], the “inhibition” value is -0.15%.
The same measure for `O=C(CC12CC3CC(CC(C3)C1)C2)Nc1cccc2nc(NCCNCCO)ccc12`: 8.07%; for `Nc1[nH]cnc2ncnc1-2` [adenine]: 0.3%.
The same measure for `COc1ccc2cccc(N3CCN(CCNC(=O)c4ccc(F)cc4)CC3)c2c1`: -0.57%; for `CC(C)(C)NC[C@H](O)c1ccc(O)cc1Cl` [meluadrine]: 1.91%; for `CCOc1ccc2nc3cc(N)ccc3c(N)c2c1` [ethacridine-lactate-monohydrate]: 0.62%.
